Test results as given in PubChem BioAssay (NCI).
This is part of a sample that, as a whole, favours compounds with a hit. Of some 79,000 tested, about 15% had one in any assay. The source made the active and inactive calls. Rule as the data show it: active = growth inhibition above about 70%; inactive = the rest.

What was measured:
[1] = NCI Yeast Anticancer Drug Screen. Data for the wt2 strain (AID 169);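 also: 0% = growth of vehicle-treated yeast cultures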; details: S. cerevisiae wt2 strain growth inhibition, hits give high values
Method in brief: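 Values express reduction in yeast growth under compound treatment, referenced to vehicle-treated cells.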

[2] = NCI Yeast Anticancer Drug Screen. Data for the mlh1 strain (AID 171);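 also: 0% = growth of vehicle-treated control cultures of the same strain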; details: S. cerevisiae mlh1 strain growth inhibition, hits give high values
Method in brief: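 Steps: expose the defined-mutant yeast strain to compound; expose a parallel culture to vehicle; measure growth; express compound effect as inhibition relative to the vehicle culture.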

[3] = NCI Yeast Anticancer Drug Screen. Data for the sgs1 strain (AID 173);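 also: 0% = growth of vehicle-only control cultures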; details: S. cerevisiae sgs1 mutant, hits give high values
Method in brief: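 Treat defined-mutant yeast with compound; measure growth; calculate inhibition relative to vehicle-treated cells.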

[4] = NCI Yeast Anticancer Drug Screen. Data for the rad52 strain (AID 147);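 also: 0% = growth of vehicle-treated control cultures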; details: S. cerevisiae rad52 mutant growth inhibition, hits give high values
Method in brief: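 Screen used a yeast mutant impaired in DNA repair. After compound exposure, growth was measured. Values reflect inhibition compared with vehicle-treated cells.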

[5] = NCI Yeast Anticancer Drug Screen. Data for the wt1 strain (AID 149);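 also: 0% = growth of vehicle-treated wt1 cultures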; details: S. cerevisiae wt1 strain (SPY 50644) growth inhibition, hits give high values
Method in brief: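 Using yeast strain wt1, compound-induced growth inhibition was determined against vehicle-treated cultures.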

[6] = NCI Yeast Anticancer Drug Screen. Data for the rad50EPP+ strain (AID 151);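 also: 0% = growth of vehicle-treated control cultures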; details: S. cerevisiae rad50 mutant strain, hits give high values
Method in brief: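 Exposing the rad50EPP+ strain to each compound, growth was compared with vehicle-only cultures to give inhibition.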

[7] = NCI Yeast Anticancer Drug Screen. Data for the mgt1 strain (AID 153); details: S. cerevisiae mgt1 mutant growth inhibition, hits give high values
Method in brief: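 Genetically defined yeast (mgt1) treated with compound; inhibition of growth expressed against vehicle-treated controls.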

[8] = NCI Yeast Anticancer Drug Screen. Data for the rad50 strain (AID 155);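 also: 0% = growth of vehicle-only cultures of the same strain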; details: S. cerevisiae rad50 strain growth inhibition, hits give high values
Method in brief: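 Relative growth inhibition (compound vs vehicle) was measured in yeast with a defined repair-gene alteration.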

[9] = NCI Yeast Anticancer Drug Screen. Data for the mec2-1 strain (AID 157); details: S. cerevisiae mec2-1 strain, hits give high values
Method in brief: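 Readout is yeast growth inhibition, normalised to vehicle-treated controls, in the mec2-1 strain exposed to compound.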

[10] = NCI Yeast Anticancer Drug Screen. Data for the rad14 strain (AID 159);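 also: 0% = growth of vehicle-treated control cultures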; details: S. cerevisiae rad14 strain growth inhibition, hits give high values
Method in brief: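 Screen for anticancer potential: a yeast strain altered in DNA damage repair is grown with compound, and reduced growth is quantified against vehicle controls.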

[11] = NCI Yeast Anticancer Drug Screen. Data for the sgs1 mgt1 strain (AID 161);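 also: 0% = growth of cultures given vehicle only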; details: S. cerevisiae sgs1 mgt1 strain, hits give high values
Method in brief: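 Percent growth inhibition was derived by comparing compound-exposed mutant yeast with vehicle-exposed cultures. The strain carries alterations in DNA damage repair.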

[12] = NCI Yeast Anticancer Drug Screen. Data for the CLN2oe strain (AID 163);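 also: 0% = growth of vehicle-only control cultures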; details: S. cerevisiae CLN2oe strain, hits give high values
Method in brief: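 Values reflect how much compound exposure reduced yeast growth, referenced to vehicle-exposed cells. Assay organism is a strain with a defined genetic change affecting cell-cycle control.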

[13] = NCI Yeast Anticancer Drug Screen. Data for the cln2 rad14 strain (AID 165);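 also: 0% = growth equal to vehicle treated cultures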; details: S. cerevisiae cln2 rad14 strain, hits give high values
Method in brief: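 Relative to vehicle controls, growth inhibition of compound-treated cln2 rad14 yeast was recorded.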

[14] = NCI Yeast Anticancer Drug Screen. Data for the bub3 strain (AID 167); details: S. cerevisiae bub3 mutant strain, hits give high values
Method in brief: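 Screening used yeast with an engineered genetic alteration affecting cell cycle control. Compound-exposed cultures were compared with vehicle cultures, and reduced growth was taken as inhibition.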

[15] = NCI Yeast Anticancer Drug Screen. Data for the mlh1 rad18 strain (AID 175); details: S. cerevisiae mlh1 rad18 strain growth inhibition, hits give high values
Method in brief: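 Test agents were incubated with a yeast strain of defined genotype (DNA damage repair defect). Inhibition of growth was derived by comparison with vehicle-exposed cultures.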

[16] = NCI Yeast Anticancer Drug Screen. Data for the rad18 strain (AID 177); details: S. cerevisiae rad18 mutant growth inhibition, hits give high values
Method in brief: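 A genetically defined yeast mutant impaired in DNA damage repair was treated with test compounds, then its growth was measured against cultures receiving vehicle alone.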

[17] = at 5.0 µM (retest, dose inferred, filed as 0.5)
[18] = at 50.0 µM (retest, dose inferred, filed as 5.0)

Measured: growth inhibition

CC1(C)CC(=O)C(/C=N/c2nc(-c3ccc(Br)cc3)cs2)=C(O)C1
inactive: [1]; at 1.2 µM 0% | [1]; at 3.7 µM 3% | [1]; at 11.0 µM 29% | [2]; at 1.2 µM 3% | [2]; at 3.7 µM 5% | [2]; at 11.0 µM 30% | [3]; at 1.2 µM 10% | [3]; at 3.7 µM 15% | [3]; at 11.0 µM 49%
active: [1]; at 33.0 µM 93% | [1]; at 100.0 µM 98% | [2]; at 33.0 µM 96% | [2]; at 100.0 µM 98% | [3]; at 33.0 µM 97% | [3]; at 100.0 µM 98%

c1ccc2c(c1)N=C1CCCC3CCCC123 (stereo unspecified)
inactive: [4]; at 1.2 µM 3% | [4]; at 3.7 µM 4% | [4]; at 11.0 µM 11% | [4]; at 33.0 µM 56% | [5]; at 1.2 µM -2% | [5]; at 3.7 µM 2% | [5]; at 11.0 µM 7% | [5]; at 33.0 µM -1% | [6]; at 1.2 µM -9% | [6]; at 3.7 µM -14% | [6]; at 11.0 µM -11% | [6]; at 33.0 µM 5% | [6]; at 100.0 µM 68% | [7]; at 1.2 µM 1% | [7]; at 3.7 µM 1% | [7]; at 11.0 µM 6% | [7]; at 33.0 µM 21% | [8]; at 1.2 µM -2% | [8]; at 3.7 µM 2% | [8]; [17] -161% | [8]; at 11.0 µM 11% | [8]; at 33.0 µM 32% | [8]; [18] 63% | [9]; at 1.2 µM -2% | [9]; at 3.7 µM 1% | [9]; [17] -46% | [9]; at 11.0 µM -15% | [9]; at 33.0 µM 25% | [9]; [18] 65% | [10]; at 1.2 µM -3% | [10]; at 3.7 µM -7% | [10]; at 11.0 µM 3% | [10]; at 33.0 µM 3% | [11]; [17] -57% | [11]; [18] 60% | [12]; at 1.2 µM -3% | [12]; at 3.7 µM -1% | [12]; at 11.0 µM 4% | [12]; at 33.0 µM 15% | [13]; [17] -67% | [13]; [18] -26% | [13]; at 50.0 µM 23.6% | [14]; at 1.2 µM -2% | [14]; at 3.7 µM 10% | [14]; [17] -50% | [14]; at 11.0 µM 22% | [14]; at 33.0 µM 61% | [14]; [18] 61% | [1]; at 1.2 µM 1% | [1]; at 3.7 µM 2% | [1]; at 11.0 µM 3% | [1]; at 33.0 µM -1% | [2]; at 1.2 µM 6% | [2]; at 3.7 µM 3% | [2]; at 11.0 µM 3% | [2]; at 33.0 µM 3% | [3]; at 1.2 µM -1% | [3]; at 3.7 µM 9% | [3]; at 11.0 µM 12% | [3]; at 33.0 µM 16% | [15]; [17] -133% | [15]; [18] 12%
active: [4]; at 100.0 µM 98% | [5]; at 100.0 µM 97% | [7]; at 100.0 µM 98% | [8]; at 50.0 µM 91% | [8]; at 100.0 µM 98% | [9]; at 50.0 µM 89.6% | [9]; at 100.0 µM 99% | [10]; at 100.0 µM 97% | [11]; at 50.0 µM 83.7% | [12]; at 100.0 µM 98% | [14]; at 50.0 µM 91.4% | [14]; at 100.0 µM 98% | [1]; at 100.0 µM 98% | [2]; at 100.0 µM 97% | [3]; at 100.0 µM 99% | [15]; at 50.0 µM 90.8%

O=S1(=O)CCC2=CC(C(F)(F)F)=CC(C(F)(F)F)=CN21
inactive: [4]; at 1.2 µM 26% | [4]; at 3.7 µM 42% | [5]; at 1.2 µM 2% | [5]; at 3.7 µM 29% | [5]; at 11.0 µM 53% | [6]; at 1.2 µM 2% | [6]; at 3.7 µM 16% | [6]; at 11.0 µM 24% | [6]; at 33.0 µM 38% | [7]; at 1.2 µM 15% | [7]; at 3.7 µM 27% | [7]; at 11.0 µM 55% | [8]; at 1.2 µM 61% | [8]; [17] 38% | [9]; at 1.2 µM 52% | [9]; at 3.7 µM 61% | [9]; [17] 66% | [10]; at 1.2 µM 25% | [10]; at 3.7 µM 38% | [10]; at 11.0 µM 67% | [11]; [17] 59% | [12]; at 1.2 µM 25% | [12]; at 3.7 µM 22% | [12]; at 11.0 µM 40% | [12]; at 33.0 µM 68% | [13]; [17] 13% | [14]; at 1.2 µM 26% | [14]; at 3.7 µM 52% | [14]; [17] 57% | [1]; at 1.2 µM 3% | [1]; at 3.7 µM 14% | [1]; at 11.0 µM 51% | [2]; at 1.2 µM 27% | [2]; at 3.7 µM 36% | [2]; at 11.0 µM 67% | [3]; at 1.2 µM 51% | [3]; at 3.7 µM 67% | [16]; at 1.2 µM 54% | [16]; at 3.7 µM 67%
active: [4]; at 11.0 µM 71% | [4]; at 33.0 µM 89% | [4]; at 100.0 µM 98% | [5]; at 33.0 µM 83% | [5]; at 100.0 µM 98% | [6]; at 100.0 µM 79% | [7]; at 33.0 µM 82% | [7]; at 100.0 µM 98% | [8]; at 3.7 µM 71% | [8]; at 11.0 µM 79% | [8]; at 33.0 µM 89% | [8]; [18] 96% | [8]; at 50.0 µM 95.5% | [8]; at 100.0 µM 98% | [9]; at 11.0 µM 81% | [9]; at 33.0 µM 93% | [9]; [18] 97% | [9]; at 50.0 µM 97.9% | [9]; at 100.0 µM 99% | [10]; at 33.0 µM 91% | [10]; at 100.0 µM 98% | [11]; [18] 98% | [11]; at 50.0 µM 94.4% | [12]; at 100.0 µM 98% | [13]; [18] 92% | [13]; at 50.0 µM 83.9% | [14]; at 11.0 µM 78% | [14]; at 33.0 µM 92% | [14]; [18] 89% | [14]; at 50.0 µM 96.9% | [14]; at 100.0 µM 98% | [1]; at 33.0 µM 83% | [1]; at 100.0 µM 98% | [2]; at 33.0 µM 86% | [2]; at 100.0 µM 98% | [3]; at 11.0 µM 80% | [3]; at 33.0 µM 94% | [3]; at 100.0 µM 99% | [15]; [17] 76% | [15]; [18] 98% | [15]; at 50.0 µM 97.2% | [16]; at 11.0 µM 79% | [16]; at 33.0 µM 90% | [16]; at 100.0 µM 97%
